The entries come from a sample that favours hits as a whole.
TDP1 cell noCPT: qHTS for Inhibitors of human tyrosyl-DNA phosphodiesterase 1 (TDP1): qHTS in cells in absence of CPT; actives 15% (n = 420,000); DT40 Tdp1-/- hTDP1 cells, no CPT, ATP luminescence, 48 h; AID 686978, 2013; Potency, µM (highest dose often 46.2 µM), for inactives: at the top dose activity change, negative = growth inhibition, usual class: inhibitors; further: potency means the concentration at half of the fitted maximal effect; nearly all actives have a fitted effect of over 55% in size
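Camptothecin absent (DMSO only). Human TDP1-complemented DT40 knockout cells, 400 cells/well, 37 °C for minimum 48 hr; ATP measured via CellTiter-Glo, 30 min dark incubation, luminescence.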
IL1B secr inh: blocks inflammasome-driven IL-1 beta release. THP-1 LPS/ATP IL-1B secretion, AlphaLISA, 16 h; active compounds read low. activity change, % at 57.5 µM. actives 4.7% (n = 360,000); in the data active means activity change below about -50%; inconclusive means mostly about -30% to -49%
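THP-1 cells pretreated 1 hr with compounds (up to 57.5 uM final), then stimulated with LPS (250 ng/mL final) plus ATP (1.25 mM final); secreted IL-1B measured by AlphaLISA after 16 hr, decreased signal indicating inhibition.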
DT40 TDP1 CPT: growth inhibition of DT40 Tdp1-/-;hTDP1 cells with camptothecin (screen for TDP1 inhibitors). chicken DT40 Tdp1-/-;hTDP1 cells + 20 nM CPT, ATP luminescence, 48 h. Potency, µM (doses to about 46.2 µM), without a hit: at the highest dose activity change, negative = growth inhibition, most hits filed as inhibitors. actives 12% (n = 420,000). AID 686979; further: potency means the concentration at half of the fitted maximal effect; nearly all actives have a fitted effect of over 55% in size
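Chicken DT40 Tdp1-/- cells stably complemented with human TDP1 were seeded at 400 cells/well in medium containing 20 nM camptothecin, exposed to pin-transferred compounds, and grown at 37 °C for at least 48 hr. Viability was read as ATP luminescence.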
12-LOX inh: inhibitors of human 12S-lipoxygenase ALOX12. actives 1.1% (n = 580,000). purified 12hLO, xylenol orange hydroperoxide absorbance. Potency, µM (doses to about 108 µM), inactives show at the top dose activity change, negative = inhibition, hits mostly inhibitors. P18054; further: potency means the concentration at half of the fitted maximal effect
Target sequence (P18054 whole entry, looked up): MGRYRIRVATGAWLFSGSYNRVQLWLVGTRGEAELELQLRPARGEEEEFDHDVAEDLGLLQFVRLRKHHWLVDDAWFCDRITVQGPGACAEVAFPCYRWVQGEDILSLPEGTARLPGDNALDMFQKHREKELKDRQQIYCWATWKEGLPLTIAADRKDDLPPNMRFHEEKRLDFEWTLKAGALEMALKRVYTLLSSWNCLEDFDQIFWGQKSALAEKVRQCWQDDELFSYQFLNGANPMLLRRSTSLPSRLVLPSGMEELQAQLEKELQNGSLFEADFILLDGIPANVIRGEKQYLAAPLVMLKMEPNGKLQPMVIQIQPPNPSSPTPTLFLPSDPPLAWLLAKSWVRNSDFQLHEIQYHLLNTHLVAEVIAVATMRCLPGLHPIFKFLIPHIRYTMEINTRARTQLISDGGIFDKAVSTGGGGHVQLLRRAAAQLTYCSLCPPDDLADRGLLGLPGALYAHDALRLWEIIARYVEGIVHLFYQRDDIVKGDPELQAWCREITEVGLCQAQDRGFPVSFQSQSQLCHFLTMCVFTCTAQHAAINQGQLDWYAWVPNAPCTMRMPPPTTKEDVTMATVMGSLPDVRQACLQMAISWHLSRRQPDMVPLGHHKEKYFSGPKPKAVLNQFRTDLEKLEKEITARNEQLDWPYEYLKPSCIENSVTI
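Purified human 12hLO at 150 nM in 25 mM Hepes, 0.01% Triton X-100, pH 7.0, preincubated 15 min at room temperature with compound. Reaction started with 40 uM arachidonic acid, 30 min at room temperature. Hydroperoxide measured by Fe-xylenol orange, 573/405 nm absorbance ratio.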
HT1080 IDH1KD tx: kills HT-1080 cells with IDH1 knockdown; HT-1080 IDH1 knockdown viability, ATP luminescence, 48 h; Potency, µM (top dose mostly 46.1 µM), without a hit: top-dose activity, negative = toxicity, usual class: cytotoxic; actives 2% (n = 360,000);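 further: potency means the concentration at half of the fitted maximal effect; 0% = DMSO wells and -100% = cell-free medium wells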
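Cytotoxicity counter-line: IDH1KD HT-1080, 48 h, CellTiter-Glo. Curves classed by r2, magnitude and activity.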
HT1080NT lethal: kills 2HG-producing HT-1080-NT fibrosarcoma cells; HT-1080-NT fibrosarcoma viability, CellTiter-Glo ATP luminescence, 48 h; Potency, µM (doses to about 46.1 µM), for inactives: at the highest dose activity, negative = less viability, actives largely listed as cytotoxic; actives 1.6% (n = 360,000);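 further: NT is the 2HG producing partner of a matched IDH1 knockdown line; potency means the concentration at half of the fitted maximal effect; 0% = DMSO-treated cells and -100% = media-only wells without cells; nearly all actives have a fitted effect of over 55% in size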
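Luminescent CellTiter-Glo readout after 48 hours of compound exposure at 37 degrees C defined viability of HT-1080-NT cells. Activity was normalized to DMSO wells and cell-free media wells; concentration-response curves were fitted and assigned curve classes.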
* marks the source's active call; other numbers are inactive results; ? = inconclusive; nt = not tested or not shown; [ ] = remark or other dose. Unless noted, the call rests on the fitted dose curve; in most records, active means well fitted curve in the direction sought with a large enough effect; inconclusive means small, poorly fitted or top-dose-only effect, or another doubt; inactive means no such curve, though single readings can be large; an effect the other way counts as inactive or inconclusive. Unless noted, on the % scale 0 is the no-effect control and ±100 the full control effect.

SMILES	TDP1 cell noCPT	IL1B secr inh	DT40 TDP1 CPT	12-LOX inh	HT1080 IDH1KD tx	HT1080NT lethal
CCOc1ccccc1-c1nc(-c2cc3ccc(C)cc3[nH]c2=O)no1	?	-22.1	25.9µM*	-1.2%	-2.1%	0.9%
O=C(COc1ccc(Cl)cc1Br)NCC(c1ccco1)N1CCCC1 (stereo unspecified)	18.4µM*	-2.6	?	327.7%	-13.2%	-10.3%
Cc1nc2nc(SCC(=O)NCCCN3CCCCC3)nn2c(C)c1Cc1ccccc1	3.4%	-12.8	1.3%	-9.9%	-1.4%	2.0%
CCN(CC)C1Oc2cc3c(cc2C(c2cc(OC)c(OC)c(OC)c2)C1C)OCO3 (stereo unspecified)	1.16µM*	10.9	2.31µM*	-0.8%	1.46µM*	1.84µM*
O=C(CSc1nc2ncc(Br)cc2[nH]1)Nc1ccccc1-c1ccccc1	?	-6.6	16.4µM*	1.8%	?	?
CCOc1ccc(C(=O)N2CC(c3nnc(C(C)C)o3)C3(CCOCC3)C2)cc1OCC (stereo unspecified)	nt	nt	nt	71.3%	nt	nt
COc1ccc(/C=C/CN2CCCC(CCC(=O)NCc3ccc(F)c(F)c3)C2)cc1 (stereo unspecified)	16.4µM*	-84.0*	?	-10.3%	?	?
Cc1c(CC(=O)NC[C@@H](C)O)c(=O)oc2cc(O)c(Cl)cc12	nt	nt	nt	-7.9%	nt	nt
COC(=O)[C@]12CCCCC=C1N(CCC1=CCCCC1)C(=O)[C@H](CC(=O)NCc1ccccc1)C2	?	-12.5	?	0.0%	-14.1%	-14.2%
CC(=O)c1ccc(NC(=O)Cn2ncc3c4ccccc4n(Cc4ccccc4)c3c2=O)cc1	-16.2%	nt	4.4%	-10.6%	nt	nt
CCC[C@@H](CN1CCC[C@H]1CN1C(N)=NC[C@H]1C(C)C)N1C[C@@H]([C@H](C)CC)N(CCCC2CCCC2)C1=N	?	-17.9	?	-28.3%	1.8%	-0.1%
CCOc1ccc(Sc2cc(C(=O)NCCc3ccc(OC)c(OC)c3)c3ccccc3n2)cc1	5.8µM*	nt	3.66µM*	-20.1%	nt	nt
Cc1ccc(-n2nnnc2CNS(=O)(=O)c2ccccc2Cl)cc1	nt	nt	nt	-8.1%	nt	nt
O=c1c2ccccc2nnn1CSc1ncnc2ccccc12	?	-81.4*	?	155.8%	2.2%	3.7%
COc1ccc(NC(=O)Cn2c(SCc3ccc(C)cc3)nc3cccnc32)cc1OC	1.64µM*	nt	2.31µM*	?	nt	nt
COC(=O)N/N=C/c1ccc(-c2ccccc2Cl)o1	?	6.6	0.2%	?	-11.1%	-18.8%
COc1ccccc1NC(=O)c1c(NCc2ccc(C)o2)sc2c1CCCCC2	6.51µM*	nt	5.8µM*	?	nt	nt
COCCCN1C(=O)C(O)=C(C(C)=O)C1c1cccc(F)c1 (stereo unspecified)	24.6%	22.4	-6.3%	7.94µM*	12.8%	8.5%
COc1ccc(C(=O)Nc2cccc3cccnc23)cc1OC	?	-25.4	?	-2.1%	3.4%	0.4%[9.24 µM]
CC(=O)N1CCSc2ccc(S(=O)(=O)NCCc3ccc(C)cc3)cc21	20.6µM*	?	23.1µM*	-10.3%	-5.9%	-28.3%
CCN(Cc1ccc(NC(C)=O)cc1)CC1CCCN(CCc2cccc(F)c2)C1 (stereo unspecified)	?	-6.4	-18.7%	?	?	-26.0%
CCS(=O)(=O)c1ncc(Cl)c(C(=O)N2CCN(c3cccc(Cl)c3)CC2)n1	0.206µM*	nt	0.259µM*	0.5%	nt	nt
Cc1ccccc1NC(=O)Cc1nc(COC(=O)c2nc(Cl)ccc2Cl)cs1	-13.5%	2.0	-4.4%	?	-3.7%	0.0%
CCCn1cc(S(=O)(=O)c2ccc(OC)cc2)c(=O)c2cc(F)c(N3CCCC(C)C3)cc21 (stereo unspecified)	18.4µM*	nt	?	-6.5%	nt	nt
Cc1ccc2nc(C)c(C(=O)NN=C3CCN(C)CC3)n2c1	7.7%	64.8	6.2%	12.2%	5.17µM*	5.17µM*
SMILES	TDP1 cell noCPT	IL1B secr inh	DT40 TDP1 CPT	12-LOX inh	HT1080 IDH1KD tx	HT1080NT lethal
CCCc1cc(-c2ccc(O)c(OCC)c2)c(C#N)c(N)n1	?	4.4	-26.0%	?	?	-16.6%
CCOC(=O)C1CCN(C(=O)c2sc3nc(-c4ccccc4)cn3c2C)CC1	18.4µM*	9.8	?	-1.9%	-2.6%	1.8%
COc1ccc(CN2C[C@H]3CCCN3c3cc(Br)ccc3S2(=O)=O)cc1	0.92µM*	89.7	2.06µM*	nt	2.59µM*	?
O=C(Cn1c(SCc2cccc(F)c2)nc2cccnc21)Nc1ccc(F)c(Cl)c1	14.6µM*	nt	25.9µM*	-19.5%	nt	nt
CCc1nc2c(c(-c3ccc(Cl)cc3)n1)CN(Cc1ccc(OC)cc1)CC2	nt	nt	nt	10.3%	nt	nt
Cc1ccc(-n2nc3c(SCCN4CCOCC4)nnc(C)c3c2C)cc1	?	-25.0	?	-8.2%	0.4%	1.2%
CC1(C)CC(=O)C2=C(C1)Nc1nc(N)[nH]c(=O)c1C2c1ccc(Cl)cc1 (stereo unspecified)	nt	nt	nt	-4.5%	nt	nt
CC1(C)CC2(CC(c3ccc(F)cc3)c3ccc(O)cc3O2)NC(=S)N1 (stereo unspecified)	?	-1.9	?	?	-1.1%	-3.4%
Cc1ccc(/C=N/n2cc(-c3ccccc3)[nH]c2=S)s1	5.17µM*	11.2	8.2µM*	-30.6%	0.6%	-5.7%
COc1ccccc1CNC(=O)[C@@H]1CNC[C@H]1COc1cccnc1	nt	nt	nt	1.2%	nt	nt
Cc1cccc(C(=O)NCCc2csc(C)n2)n1	nt	nt	nt	-34.0%	nt	nt

Bioassay records from PubChem BioAssay.
